High-throughput results from PubChem BioAssay.
Shown is part of a subset that was picked to be rich in hits.
Artemis endo inh = blocks endonuclease activity of human Artemis. recombinant Artemis, quenched FAM hairpin cleavage fluorescence. inhibition, % at 10 µM. 30,000 compounds, 0.78% hits. AID 686954;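 active = at 10 µM dose, at least 30% inhibition, measured as corrected fluorescence normalized to stimulator and neutral control wells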
Target sequence (Q96SD1 whole entry, looked up): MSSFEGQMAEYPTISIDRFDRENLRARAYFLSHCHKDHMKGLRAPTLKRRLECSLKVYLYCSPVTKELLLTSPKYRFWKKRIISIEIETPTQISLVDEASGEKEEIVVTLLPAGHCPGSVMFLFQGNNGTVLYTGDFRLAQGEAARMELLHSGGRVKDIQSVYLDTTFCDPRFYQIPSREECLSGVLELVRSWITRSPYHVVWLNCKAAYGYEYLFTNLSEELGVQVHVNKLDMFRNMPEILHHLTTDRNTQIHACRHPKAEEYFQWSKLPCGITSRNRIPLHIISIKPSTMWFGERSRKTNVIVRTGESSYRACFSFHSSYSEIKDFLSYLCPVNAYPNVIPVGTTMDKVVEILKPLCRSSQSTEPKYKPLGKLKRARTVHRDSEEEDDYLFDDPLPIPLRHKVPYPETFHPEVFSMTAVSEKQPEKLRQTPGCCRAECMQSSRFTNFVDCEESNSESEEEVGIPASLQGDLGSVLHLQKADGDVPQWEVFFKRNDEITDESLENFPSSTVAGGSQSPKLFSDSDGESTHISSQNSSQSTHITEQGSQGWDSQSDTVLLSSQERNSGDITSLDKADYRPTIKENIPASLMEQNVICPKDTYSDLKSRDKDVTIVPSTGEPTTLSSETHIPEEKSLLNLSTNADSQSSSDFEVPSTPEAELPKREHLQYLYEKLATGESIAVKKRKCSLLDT
Numbers without * were called inactive.

SMILES | Artemis endo inh
O=C(NCc1cccnc1)/C(=C/c1ccc(-c2cccc(Cl)c2)o1)S(=O)(=O)c1ccccc1 | 1
CNc1oc(-c2ccc(OCc3ccccc3)cc2)nc1C#N | 2
O=C(CP(=O)(c1ccccc1)c1ccccc1)Nn1cnnc1 | -4
CCC(=O)Nc1nc(=S)ss1 | 2
COc1cccc(-c2nc(CS(=O)(=O)c3ccccc3)no2)c1 | 0
c1ccc(N2CCN(c3nc(NCc4ccco4)c4ccccc4n3)CC2)cc1 | 25
O=C(NCCO)c1ccc2nc(-c3ccco3)c(-c3ccco3)nc2c1 | 38*
CCOc1cc2c(C#N)c(N3CCOCC3)nc(N)c2c(N)n1 | 29
CC(C)n1c(NCCc2ccccc2)nc2c1c(=O)n(C)c(=O)n2C | 4
CSc1nc(N(CCO)CCO)c2sc3nc(-c4ccco4)c4c(c3c2n1)CCC4 | 46*
COc1ccc(-c2[nH]ncc2/C=C(/C#N)C(=O)NC2CCCCCC2)cc1 | 7
COc1ccc(Br)cc1/C=N/NC(=O)c1nc(-c2ccccc2)n2c1CCCCC2 | 30*
CC(C(=O)NCc1cccnc1)N1C(=O)c2ccccc2C1=O (centres undefined) | 1
COCCNC(=O)c1c(N)n(CCC2=CCCCC2)c2nc3ccccc3nc12 | 11
COc1cc2ccccc2cc1C(=O)Nc1cccnc1 | -1
COc1cccc(/C=N\n2c(C)nnc2C)c1OC | -5
Brc1ccccc1C1=Nn2c(nnc2-c2ccccc2)SC1 | 6
COc1ccc(NC(=O)N(CCN2CCCC2)Cc2cc3cc(OC)c(OC)cc3[nH]c2=O)cc1 | 13
O=C1C(N2CCOCC2)=C(n2nnc3ccccc32)C(=O)c2ccccc21 | 36*
CCOC(=O)C1CCCN(c2cc(C)nc3cc(-c4ccc(Cl)cc4)nn23)C1 (centres undefined) | 1
COc1ccc(C2NC(=O)NC3=C2CCc2ccccc23)cc1 (centres undefined) | 44*
Nc1ccc2oc(=O)c3ccccc3c2c1 | 3
O=C1CC(c2ccccc2)n2nc(NC(=O)C3CCCO3)nc2N1 (centres undefined) | -8
CC(C)Oc1ccc(N2CC(C(=O)Nc3ccc(N4CCOCC4)cc3)CC2=O)cc1 (centres undefined) | -2
CC(=O)c1ccc(N2CCN(C(=O)C3CCN(S(=O)(=O)Cc4ccccc4)CC3)CC2)cc1 | -3
SMILES | Artemis endo inh
Cc1cc(C)n(-c2nc(Nc3ccccc3C(F)(F)F)nc(-n3nc(C)cc3C)n2)n1 | 57*
O=C(NCc1ccco1)c1ccc2snnc2c1 | 0
Cc1ccc(/S(C)=N/S(=O)(=O)c2ccc(C)cc2)cc1 (centres undefined) | 7
C=CCSC1=N/C(=C\C=C\c2ccco2)C(=O)S1 | 15
CCc1cc2c(SCC(=O)c3ccc(Cl)s3)ncnc2s1 | 8
O=C1c2ccncc2C(=O)N1Cc1cccc(Cl)c1 | 4
O=C(N/N=C\c1ccc(Cl)s1)c1cccs1 | 1
CC(Oc1ccc(-c2nccc(-c3ccccn3)n2)cc1)C(=O)NN (centres undefined) | 13
O=C(/C=C/c1ccc(Cl)c([N+](=O)[O-])c1)NCc1cccnc1 | 0
Cc1ccccc1CSc1nccn1-c1ccccc1 | 3
COC(=O)c1ccc(C2/C(=C(/O)c3ccc(OC)cc3)C(=O)C(=O)N2c2cc(C)on2)cc1 (centres undefined) | 19
COc1cccc(/C=N/NC(=O)CSc2nnc(C)n2-c2ccccc2)c1OC | -10
CCN1C(=O)/C(=C2/C=Cc3ccccc3N2C)OC1=S | 5
COCc1cc(=O)n2[nH]c(-c3ccsc3-n3c(C)ccc3C)cc2n1 | 24
O=C(/C=C/c1ccccc1)c1cc(Br)ccc(=O)c1O | 36*
